molecular target: Dual specificity protein kinase CLK3 (Homo sapiens) (UniProt P49761); conditions: at 1 µM;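 further: each value is the mean inhibition of CLK3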
Sequence (P49761 whole entry, looked up): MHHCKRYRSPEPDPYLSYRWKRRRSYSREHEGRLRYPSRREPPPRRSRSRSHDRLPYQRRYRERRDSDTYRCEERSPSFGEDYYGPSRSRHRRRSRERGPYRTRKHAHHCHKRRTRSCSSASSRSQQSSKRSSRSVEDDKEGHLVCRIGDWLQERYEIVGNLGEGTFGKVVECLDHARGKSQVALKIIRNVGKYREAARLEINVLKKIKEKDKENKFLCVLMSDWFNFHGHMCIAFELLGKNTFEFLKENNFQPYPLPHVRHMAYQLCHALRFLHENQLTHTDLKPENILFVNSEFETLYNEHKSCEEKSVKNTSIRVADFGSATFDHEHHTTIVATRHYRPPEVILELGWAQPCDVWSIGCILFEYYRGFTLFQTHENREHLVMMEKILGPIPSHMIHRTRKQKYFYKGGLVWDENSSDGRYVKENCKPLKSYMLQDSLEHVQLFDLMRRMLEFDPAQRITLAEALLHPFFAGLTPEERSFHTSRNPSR

SMILES | inhibition
Cc1ccc(C(=O)NC2CC2)cc1-c1ccc2[nH]ncc2c1 | 0.04%
OCc1ccc(-c2nc(-c3ccccn3)c(-c3ccc4c(c3)OCO4)[nH]2)cc1 | 2.95%
CC(C)c1ccc2c(c1)NC(=O)/C2=N/Nc1ccc(S(N)(=O)=O)cc1 | -0.08%
CN(C)C(=O)O[C@@H]1CN[C@@H](C#Cc2cc3ncnc(Nc4ccc(OCc5cccc(F)c5)c(Cl)c4)c3s2)C1 | 0.69%
COc1cccc(-n2nc(C)c3c(N/N=C(\C)c4ccncc4)ncnc32)c1 | -2.35%
COC(=O)c1ccc2c(c1)C(=Cc1cc(Br)c(O)c(Br)c1)C(=O)N2 | 7.3%
Oc1cccc(-c2nc(-c3ccccc3)[nH]c2-c2ccncc2)c1 | 2.52%
NS(=O)(=O)c1ccc(N/N=C2\C(=O)Nc3ccc(Cl)cc32)cc1 | 1.92%
COC(=O)Nc1nc2cc(Oc3ccc(NC(=O)Nc4cccc(Br)c4)cc3)ccc2[nH]1 | 1.74%
COC(=O)c1cncc(/C=C/c2c(C)cc(O)cc2C)c1 | 3.16%
COc1cc(/C=N/Nc2ncnc3c2cnn3C(C)C)ccc1O | 31.6%
CCS(=O)(=O)c1ccc(OC)c(Nc2nccc(N(C)c3ccc4c(C)n[nH]c4c3)n2)c1 | 2.41%
[O-][S+]1CCN(Cc2ccc(-c3ccc4ncnc(Nc5ccc(OCc6ccccc6)c(Cl)c5)c4c3)o2)CC1 | -0.64%
c1ccc(Cc2nc3ccc(Nc4ncnc5ccccc45)cc3[nH]2)cc1 | 5.49%
CCS(=O)(=O)c1ccc(OC)c(Nc2ncc(-c3cccc(OC)c3)o2)c1 | 13.2%
CCn1c(-c2nonc2N)nc2ccc(F)cc21 | 1.23%
CN(C)c1cc2c(Nc3ccc4c(cnn4Cc4ccccc4)c3)ncnc2cn1 | 1.41%

SMILES | inhibition
COc1cc2ncnc(Nc3ccc4c(cnn4Cc4ccccc4)c3)c2cc1OC | 0.4%
O=C1Nc2ccc(-c3cccnc3)cc2C1=Cc1cc(Br)c(O)c(Br)c1 | 38.6%
COc1cc2ncnc(Nc3ccc(C)c(O)c3)c2cc1OC | 2.38%
Cc1ccc2c(-c3ccnc(Nc4ccc5c(c4)OCCO5)n3)c(-c3ccc(C(F)(F)F)cc3)nn2n1 | 0.07%
Cc1ccc2c(-c3ccnc(Nc4cccc(C(F)(F)F)c4)n3)c(-c3ccccc3)nn2n1 | 2.3%
C[C@@H](Oc1cc(-n2cnc3ccc(OC[C@@H](O)CO)cc32)sc1C(N)=O)c1ccccc1Cl | 1.12%
CN(C)CCCn1c(-c2nonc2N)nc2cnccc21 | 1.96%
CN(c1ccc(NC(=O)Nc2ccc(OC(F)(F)F)cc2)cc1)c1ccnc(Nc2cccc(S(N)(=O)=O)c2)n1 | 1.99%
O=C1Nc2ccccc2/C1=C/Nc1ccc2[nH]c(=O)[nH]c2c1 | 4.44%
Cc1ccc2c(c1)/C(=N/Nc1ccc(S(N)(=O)=O)cc1)C(=O)N2 | -0.91%
CCCN1CCCC(c2ccc(Nc3nc(Nc4cc(F)ccc4C(N)=O)c4cc[nH]c4n3)c(OC)c2)C1 (stereo not drawn) | 22.3%
Nc1nccc(-c2c(-c3ccc(F)cc3)nn3cc(C(F)(F)F)ccc23)n1 | 0.23%
NS(=O)(=O)c1ccc(-c2cc3ccncc3cc2OCc2ccccc2)cc1 | 3.69%
NC(=O)c1sc(-n2cnc3ccccc32)cc1OCc1ccccc1Br | 0.92%
O=S(=O)(CCOCc1ccc(-c2ccc3ncnc(Nc4ccc(OCc5cccc(F)c5)c(Cl)c4)c3c2)o1)c1ccccc1 | 0.14%
Nc1ccc(C#Cc2cncnc2Nc2ccc(OCc3cccc(F)c3)c(Cl)c2)cc1 | 0.7%
ON=C1CCc2cc(-c3nc(C4CCNCC4)[nH]c3-c3ccncc3)ccc21 | 0.22%

molecular target: Dual specificity tyrosine-phosphorylation-regulated kinase 1A (Homo sapiens) (UniProt Q13627); conditions: at 0.1 µM

SMILES | inhibition
Cc1ccc(C(=O)NC2CC2)cc1-c1ccc2[nH]ncc2c1 | -1.4%
OCc1ccc(-c2nc(-c3ccccn3)c(-c3ccc4c(c3)OCO4)[nH]2)cc1 | 1.82%
CC(C)c1ccc2c(c1)NC(=O)/C2=N/Nc1ccc(S(N)(=O)=O)cc1 | 0.62%
CN(C)C(=O)O[C@@H]1CN[C@@H](C#Cc2cc3ncnc(Nc4ccc(OCc5cccc(F)c5)c(Cl)c4)c3s2)C1 | 0.28%
COc1cccc(-n2nc(C)c3c(N/N=C(\C)c4ccncc4)ncnc32)c1 | 1.02%
COC(=O)c1ccc2c(c1)C(=Cc1cc(Br)c(O)c(Br)c1)C(=O)N2 | 14.2%
Oc1cccc(-c2nc(-c3ccccc3)[nH]c2-c2ccncc2)c1 | 2.29%
NS(=O)(=O)c1ccc(N/N=C2\C(=O)Nc3ccc(Cl)cc32)cc1 | 1.08%
COC(=O)Nc1nc2cc(Oc3ccc(NC(=O)Nc4cccc(Br)c4)cc3)ccc2[nH]1 | 1.12%
COC(=O)c1cncc(/C=C/c2c(C)cc(O)cc2C)c1 | 2.81%
COc1cc(/C=N/Nc2ncnc3c2cnn3C(C)C)ccc1O | 1.4%
CCS(=O)(=O)c1ccc(OC)c(Nc2nccc(N(C)c3ccc4c(C)n[nH]c4c3)n2)c1 | 2.89%
[O-][S+]1CCN(Cc2ccc(-c3ccc4ncnc(Nc5ccc(OCc6ccccc6)c(Cl)c5)c4c3)o2)CC1 | 1.81%
c1ccc(Cc2nc3ccc(Nc4ncnc5ccccc45)cc3[nH]2)cc1 | 6.02%
CCS(=O)(=O)c1ccc(OC)c(Nc2ncc(-c3cccc(OC)c3)o2)c1 | 8.22%
CCn1c(-c2nonc2N)nc2ccc(F)cc21 | 5.13%
CN(C)c1cc2c(Nc3ccc4c(cnn4Cc4ccccc4)c3)ncnc2cn1 | 2.17%

SMILES | inhibition
COc1cc2ncnc(Nc3ccc4c(cnn4Cc4ccccc4)c3)c2cc1OC | 2.51%
O=C1Nc2ccc(-c3cccnc3)cc2C1=Cc1cc(Br)c(O)c(Br)c1 | 21.7%
COc1cc2ncnc(Nc3ccc(C)c(O)c3)c2cc1OC | 5.24%
Cc1ccc2c(-c3ccnc(Nc4ccc5c(c4)OCCO5)n3)c(-c3ccc(C(F)(F)F)cc3)nn2n1 | 0.1%
Cc1ccc2c(-c3ccnc(Nc4cccc(C(F)(F)F)c4)n3)c(-c3ccccc3)nn2n1 | 3.65%
C[C@@H](Oc1cc(-n2cnc3ccc(OC[C@@H](O)CO)cc32)sc1C(N)=O)c1ccccc1Cl | 0.12%
CN(C)CCCn1c(-c2nonc2N)nc2cnccc21 | 3.5%
CN(c1ccc(NC(=O)Nc2ccc(OC(F)(F)F)cc2)cc1)c1ccnc(Nc2cccc(S(N)(=O)=O)c2)n1 | 1.32%
O=C1Nc2ccccc2/C1=C/Nc1ccc2[nH]c(=O)[nH]c2c1 | 6.01%
Cc1ccc2c(c1)/C(=N/Nc1ccc(S(N)(=O)=O)cc1)C(=O)N2 | -1.04%
CCCN1CCCC(c2ccc(Nc3nc(Nc4cc(F)ccc4C(N)=O)c4cc[nH]c4n3)c(OC)c2)C1 (stereo not drawn) | 67.5%
Nc1nccc(-c2c(-c3ccc(F)cc3)nn3cc(C(F)(F)F)ccc23)n1 | 0.54%
NS(=O)(=O)c1ccc(-c2cc3ccncc3cc2OCc2ccccc2)cc1 | 1.26%
NC(=O)c1sc(-n2cnc3ccccc32)cc1OCc1ccccc1Br | 2.9%
O=S(=O)(CCOCc1ccc(-c2ccc3ncnc(Nc4ccc(OCc5cccc(F)c5)c(Cl)c4)c3c2)o1)c1ccccc1 | 1.15%
Nc1ccc(C#Cc2cncnc2Nc2ccc(OCc3cccc(F)c3)c(Cl)c2)cc1 | 3.22%
ON=C1CCc2cc(-c3nc(C4CCNCC4)[nH]c3-c3ccncc3)ccc21 | -0.17%

Source: ChEMBL document CHEMBL1961873, “Compounds: GSK PKIS; Assays: Nanosyn kinase panel” (2012)
